Compound activity (PubChem)
The list is a sample of the results.
aSyn UTR act = Activators via SNCA 5'UTR binding, MLPCN | hit rate 7.1% among 300,000 | alpha-synuclein 5'UTR reporter, activators screen | activity score, % (tested at 7.5 µM), hits read low | AID 1814; in the data active means activity score below about -60%
An asterisk follows results filed as active.

SMILES | aSyn UTR act
O=C(NCc1ccco1)/C(=C/c1cccc(C(F)(F)F)c1)c1nc2ccccc2[nH]1 | -84*
CCOC(=O)c1ccc(NCc2nc3ccccc3[nH]2)cc1 | -149*
O=C(c1ccccc1)c1cnc(Nc2ccccc2Cl)s1 | -96*
Cc1ccccc1C1=NC(c2ccc(F)cc2F)ON1 (configuration not stated) | -90*
Fc1ccc2nc(Nc3nc4c(F)cc(F)cc4s3)sc2c1 | -211*
CCC1(COC(=O)Nc2cccc(Cl)c2)COC1 | -93*
O=C(NNc1nc(-c2ccc(F)cc2)cs1)c1ccccc1 | 90
CSc1ccc(CNc2ccc(Cl)cc2)cc1 | -114*
CCc1ccc(-c2nc(CSCC(=O)NC3CC3)c(C)o2)cc1 | 71
Cn1ncc(Cl)c(Oc2ccc(Cl)cc2)c1=O | -73*
COc1ccc([N+](=O)[O-])cc1Nc1c2ccccc2nc2ccccc12 | 77
CCN1CCN(c2ncnc3c2cnn3-c2ccc(Cl)cc2)CC1 | -63*
CC(=O)c1ccc(NC(=O)C2CC(=O)N(Cc3ccccc3)C2)cc1 (configuration not stated) | -129*
Cc1cc(Cl)ccc1Nc1ncccc1C(N)=O | -154*
Nc1cc(C(F)(F)F)ccc1C(=O)O | -62*
CC1(C)Cc2c(sc(NC(=O)c3ccccc3)c2C(=O)O)CO1 | -74*
CC(C)(C)c1nnc(NC(=O)COc2ccc3c(c2)OCO3)s1 | -81*
Oc1[nH]c2ccccc2c1/C=N/c1nccs1 | -145*
O=C(Nc1ccc(Br)cc1)c1ccc2c(c1)OCO2 | -174*
Cc1ccc(OCC(=O)Nc2ccccc2C(N)=O)cc1 | -98*
Cc1ccc(SC[C@H](CC(C)C)N2CCN(C)CCC2=O)cc1 | -135*
Cc1nn2c(=O)c(NC(=O)c3ccc(Cl)cc3)cnc2s1 | -66*
N/C(=N\C(=S)Nc1ccccc1)c1ccccc1 | -170*
O=C(N/N=C/C=C/c1ccccc1)c1n[nH]c2c1CCC2 | 70
O=C(CCl)c1ccc2c(c1)CCN2C(=O)C1CC1 | -94*
SMILES | aSyn UTR act
CCOc1ccc(-c2nnc(-c3ccc(OC)cc3)o2)cc1 | -76*
CC(=O)c1c(C)[nH]c(C(=O)Nc2ccc(Cl)c(S(=O)(=O)N(C)C)c2)c1C | -174*
O=C(c1cccs1)N(CCN1CCCCC1)CC1CCCN(C2CCCC2)C1 (configuration not stated) | -113*
Cc1c(/C=C/C(=O)c2cccs2)cnn1C | -125*
S=c1nc(COc2ccccc2)[nH]c2ccccc12 | -112*
O=C(c1cnn(-c2ccccc2)c1)c1ccc2ccccc2c1O | -119*
CC(C)c1ccc2[nH]c(O)c(N=NC(=O)c3ccc(CSc4nncn4C)cc3)c2c1 | -72*
Cc1ccccc1OCC(=O)O/N=C(\N)Cc1cccs1 | -63*
O=C(Nc1nc(-c2ccc(F)cc2)cs1)C1CCCO1 (configuration not stated) | -97*
Cc1ccc(NC(=S)NNC(=O)Nc2ccccc2)cc1 | -132*
Cc1ccccc1OCc1nnc2c3cnn(C)c3ncn12 | -187*
Cc1ccc(C)c(NC(=S)c2ccc3ccccc3n2)c1 | -288*
Cc1ccc(N/C=C/C(=O)c2ccco2)c(O)c1 | -158*
CC(C)(C)NC(=S)Nc1ccc(Nc2ccccc2)cc1 | -115*
O=C(Nc1nnc(-c2ccco2)s1)C1CC1 | -76*
Nc1ccc(/C=C/C(=O)c2cccs2)cc1 | -135*
Cc1nc(-c2cccc(N)c2)cs1 | -63*
Cc1c(C(=O)Nc2ccc(Br)cc2)cnn1C | -112*
C=CCNC(=S)Nc1c(C(=O)OC)[nH]c2cc(OC)ccc12 | -91*
O=C(Cn1ncc(Cl)c(Cl)c1=O)N1CCc2ccccc21 | 135
Oc1ccccc1C1CC(c2cccs2)=NC(c2cccc(Br)c2)N1 (configuration not stated) | -87*
Cc1ccc(-c2cc(C(=O)NC3CCCCC3)no2)cc1 | -163*
COc1cc(OC)cc(C(=O)NNC(=O)c2ccccn2)c1 | 73
O=c1c(-c2ccc(F)cc2)coc2c3c(ccc12)OCCO3 | -128*
Nn1c(SCc2ccccc2)nc2ccccc21 | -127*
SMILES | aSyn UTR act
N#C/C(=C\c1ccc(N2CCOCC2)cc1)c1ccccc1 | -132*
Cc1ccc(/C=N/Nc2ccccn2)s1 | -149*
COc1ccc(C2=Nn3c(nnc3-c3ccccc3)SC2)cc1OC | 59
O=C(Nc1cccc([N+](=O)[O-])c1)c1ccn[nH]1 | -106*
O=C(N/N=C/c1cn(-c2ccccc2)nc1-c1cc2ccccc2o1)c1ccccc1Br | -115*
Cc1ccc(C(=O)c2cc([N+](=O)[O-])ccc2N2CCOCC2)cc1 | 92
O=c1c2c(nc3cc(-c4ccc(Cl)cc4)[nH]n13)CCS2 | -132*
Cn1c(SCc2ccccc2)nnc1-c1ccco1 | -120*
Cc1ccc(N/N=C2\CCS(=O)(=O)c3sccc32)cc1 | -89*
COc1cc2c(cc1NC(=S)Nc1cccc(C)c1)oc1ccccc12 | -124*
O=C(COc1ccccc1)N1CCc2ccccc21 | -167*
COc1cccc(/C(C)=N/NC(=O)c2ccc(N(C)C)cc2)c1 | -101*
O=C(NCCc1ccccc1)c1ccc2c(c1)OCO2 | 91
CC(C)(C)n1cnc2cc(NC(=O)c3cccs3)ccc21 | -134*
CC(C)(C)C(=O)Nc1sc2c(c1C#N)CCCCC2 | -78*
Nc1c(C(=O)NCc2ccco2)nnn1-c1ccccc1 | -125*
CC(=O)c1cccc(NC(=O)c2ccc3c(c2)OCO3)c1 | -128*
O=C(NC(=S)Nc1ccc2c(c1)OCCO2)c1ccccc1F | -155*
CCCCCc1nnc(NC(=O)C2CCCO2)s1 (configuration not stated) | -90*
O=C(Nc1ccc(O)cc1)c1cc2n(n1)C(C(F)(F)F)CC(c1ccco1)N2 (configuration not stated) | -66*
Brc1ccc(CSc2nnc(-c3ccco3)o2)cc1 | -78*
O=C(NCCc1ccccc1)c1cnc2sccn2c1=O | -90*
O=C(NC(=S)Nc1nc(-c2ccccc2)cs1)c1ccco1 | -77*
O=C(c1cc(-c2cccc(Cl)c2)on1)N1CCCC1 | -182*
C/C(=N/NC(=O)c1ccc(C)s1)c1cccc(NC(=O)COc2ccc(Cl)cc2C)c1 | -73*
O=C(OCc1ccccc1F)c1ccc2c(c1)-c1ccccc1C2=O | -121*
CC(=O)c1sc(NC(=O)c2ccc(F)c(F)c2)nc1C | -159*
Cc1ccc(N(CC(=O)Nc2ccc(-c3nc4ccc(C)cc4s3)cc2)S(C)(=O)=O)cc1 | -203*
O=C(Nc1cc(F)c(Br)cc1F)c1ccc(Cl)cc1 | -152*
